Only some compounds are listed: those with a hit (about 7.5% of all), similar ones and a draw of the others.
Vaccinia mCherry = qHTS for Stage-Specific Inhibitors of Vaccinia Orthopoxvirus: mCherry Reporter Primary qHTS; 310,000 compounds, 0.63% hits; Potency, µM (titrated, usually from 36.5 µM), without a hit: at the top dose activity change, negative = inhibition, hits mostly inhibitors; Vaccinia virus mCherry reporter infection, fluorescence; calls by dose curve; tested in A549 cells; further: potency means the concentration at half of the fitted maximal effect; nearly all actives have a fitted effect of over 35% in size
FMDV inh = High Throughput Screening for Foot and Mouth Disease Virus Antivirals; FMDV antiviral cell-based qHTS; Potency, µM (titrated, usually from 57.9 µM), for the others: top-dose activity change, negative = inhibition, most hits filed as inhibitors; 410,000 compounds, 1.2% hits; AID 1159524, 2015; calls by dose curve; tested in HEK293T cells; further: read-out not given here; potency means the concentration at half of the fitted maximal effect; nearly all actives have a fitted effect of over 45% in size
HCV inhibitor = qHTS Assay for Inhibitors of Hepatitis C Virus (HCV); Huh7.5.1 HCVcc-Cre infection, luciferase reporter, 44 h; Potency, µM (series often up to 41.8 µM), without a hit: top-dose activity change, negative = inhibition, usual class: inhibitors; 340,000 compounds, 3.4% hits; AID 651820, 2012; further: potency means the concentration at half of the fitted maximal effect
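Luciferase read-out (15 sec integration) after a 15 min room-temperature substrate step quantifies HCVcc-Cre infection. Cells, 1,000 per well, had compound added 4 h post-plating, then virus at ~0.5 moi, and were cultured 44 h.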
HCMV inh = qHTS Assay for inhibitors of the human cytomegalovirus (HCMV); HFF cells, HCMV-luciferase reporter, 72 h; hits give low values; activity change, negative = inhibition, % at 57.5 µM; 410,000 compounds, 4.5% hits; AID 1259415, 2018; in the data active means activity change below about -60%; inconclusive means no clear call, values can overlap the other calls; inactive means above about -39%
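Human foreskin fibroblasts infected with luciferase-reporter HCMV at MOI 1 PFU/cell, compounds at two doses. Luciferase measured 72 h post infection; normalized to buffer-only basal and Salinomycin (10uM) controls.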
Giardia FBPA inh = qHTS Assay for Inhibitors of Fructose-1,6-bisphosphate Aldolase from Giardia Lamblia; 290,000 compounds, 0.71% hits; A8B2U2; Potency, µM (series often up to 59.6 µM), without a hit: at the top dose activity, negative = inhibition, most hits filed as inhibitors; AID 2451, 2010; purified Giardia FBPA; further: potency means the concentration at half of the fitted maximal effect; nearly all actives have a fitted effect of over 55% in size
Target sequence (A8B2U2 whole entry, looked up): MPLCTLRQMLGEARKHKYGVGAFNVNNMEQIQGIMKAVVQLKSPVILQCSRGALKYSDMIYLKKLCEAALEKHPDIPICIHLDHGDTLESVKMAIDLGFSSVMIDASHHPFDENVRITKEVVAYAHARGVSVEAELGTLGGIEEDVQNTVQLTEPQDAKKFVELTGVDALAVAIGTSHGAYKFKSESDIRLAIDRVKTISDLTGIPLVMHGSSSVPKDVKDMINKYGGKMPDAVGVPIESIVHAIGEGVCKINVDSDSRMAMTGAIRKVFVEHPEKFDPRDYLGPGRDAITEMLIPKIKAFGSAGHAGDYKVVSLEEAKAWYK
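Giardia FBPA (40 nM reagent) was preincubated 10 min at RT with compound (up to 57.5 uM final), then substrate plus GAPDH/TPI/NAD/arsenate coupling system with diaphorase/resazurin was added; resorufin fluorescence (525/598 nm) was read after 20 min.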
Vaccinia Venus = qHTS for Stage-Specific Inhibitors of Vaccinia Orthopoxvirus: Venus Reporter Primary qHTS; Vaccinia virus Venus reporter expression, fluorescence; 330,000 compounds, 0.46% hits; AID 720580, 2013; Potency, µM (top dose mostly 36.5 µM), inactives show top-dose activity change, negative = inhibition, hits mostly inhibitors; calls by dose curve; tested in A549 cells; further: potency means the concentration at half of the fitted maximal effect; nearly all actives have a fitted effect of over 30% in size
* hit, by the source's call; i = inactive; ? = inconclusive; . = no result shown; + = active, no number; [ ] = dose if it differs, or a comment. Unless noted, the call rests on the fitted dose curve; in most records, active means well fitted curve in the direction sought with a large enough effect; inconclusive means small, poorly fitted or top-dose-only effect, or another doubt; inactive means no such curve, though single readings can be large; an effect the other way counts as inactive or inconclusive. On the % scale 0 is the no-effect control and ±100 the full control effect.

SMILES	Vaccinia mCherry	FMDV inh	HCV inhibitor	HCMV inh	Giardia FBPA inh	Vaccinia Venus
Cc1ccc(Nc2c(-c3ccccn3)nc3cccc(C)n23)cc1	13µM*	?	6.3µM*	0	-18%	-21%
COc1ccc(OC)c(NC(=O)c2cc(OC(C)=O)cc(C(=O)Nc3cc(OC)ccc3OC)c2)c1	.	28µM*	?	?	5%	.
Cc1ccc(Cc2c(-c3ccco3)nc3c(C)cc(Br)cn23)cc1	-2%	-29%	.	-102*	.	5%
COc1cccc(NC(=O)c2c(C)oc3nc(C)nc(N4CCCC4)c23)c1	i	-4%	.	88	.	-7%
Cc1ccc(N(CC(=O)Nc2ccccc2-c2ccccc2)S(=O)(=O)c2ccccc2)cc1	.	-10%	10µM*	-70*	-6%	?
O=[N+]([O-])c1cc(-c2cnc3ccccc3n2)ccc1Oc1ccc(Cl)cc1	.	25%	?	44	-2%	.
Cc1ccnc(NC(c2cccnc2)c2ccc3cccnc3c2O)c1 (stereo not given)	?	-13%	4µM*	-25	-10%	?
Cc1cccc(NC(=S)NNc2ncc(C(F)(F)F)cc2Cl)c1	-27%	?	11µM*	?	17%	?
CCc1ccc(NC(=O)c2ccc(F)c(S(=O)(=O)N3CCC(C)CC3)c2)cc1	i	?	.	-29	.	-22%
O=C(CCCOc1ccc(Cl)cc1Cl)N/N=C/c1ccccc1O	7.1µM*	-17%	?	-104*	-8%	?
CCc1nc2ccc(C(=O)NCCOc3ccc(OC)cc3)cn2c1N(CCN(C)C)CC1CC1	4%	-18%	.	-64*	.	0%
O=C(O)C(Oc1ccc2c3c(c(=O)oc2c1)CCC3)c1ccccc1 (stereo not given)	-12%	-3%	4%	-101*	-8%	-10%
CC(C)C(NC(=O)CN(c1ccc2c(c1)OCCO2)S(=O)(=O)c1ccccc1)C(C)C	0%	-3%	18%	-61*	.	-20%
CNCc1ccccc1Sc1ccc(O)c(O)c1	-23%	-26%	?	31	2.5µM*	-9%
CCOC(=O)C1(Cc2cccc(OC)c2)CCN(Cc2cccc(OC)c2OC)CC1	-22%	?	10µM*	?	-4%	-1%
COc1ccc([C@H]2CC(=O)C=C(c3cc(F)ccc3F)C2)cc1OC	-22%	32µM*	11µM*	-3	.	?
CCC1CN(Cc2cccn2-c2ccccn2)Cc2cc(OC)ccc2O1 (stereo not given)	-9%	26%	.	.	.	5%
Cc1sc2ncnc(N3CCC(C(=O)NCC(=O)Nc4ccc(F)c(F)c4)CC3)c2c1C	?	?	8.9µM*	-35	10%	?
Nc1ccc(S(=O)(=O)N2CCc3ccccc32)cc1	i	3%	8%	47	3%	-10%
Cc1c(C(=O)NCc2ccc(Cl)c(Cl)c2)sc(=O)n1Cc1ccc(S(C)(=O)=O)cc1	-12%	35µM*	.	-80*	.	-18%
Cc1oc2ccc(O)c(CN3CCCC3)c2c1C(=O)Nc1cccc(Cl)c1C	-11%	0%	.	-6	.	-2%
CCOc1cc(/C=C2\N=C(SC(C)C(N)=O)N(c3ccc(OC(F)F)cc3)C2=O)ccc1O (stereo not given)	.	-10%	?	-62*	.	.
CC(C)Sc1nc(-c2cccs2)nc2cc(Cl)ccc12	1%	-21%	.	-19	.	0%
COc1ccc(-c2cc(C)nc(SCC(=O)c3cccc([N+](=O)[O-])c3)n2)cc1	.	10%	16µM*	1	-1%	.
CC(C)C(NC(=O)c1ccccc1F)C(=O)NCC(c1ccco1)N1CCCCC1 (stereo not given)	i	2%	0%	-64*	.	0%
SMILES	Vaccinia mCherry	FMDV inh	HCV inhibitor	HCMV inh	Giardia FBPA inh	Vaccinia Venus
O=C(O)c1ccc(NC(=S)NC(=O)c2ccc3ccccc3c2)cc1	-17%	1%	9%	7	-29%	-10%
CC(=O)Nc1ccc(C(=O)CSc2nnc(-c3ccccc3F)n2CCc2ccccc2)cc1	.	-8%	-27%	-10	.	.
COc1cc(CCC(=O)Nc2c(C(=O)N3CCN(c4ccccc4)CC3)oc3ccccc23)on1	-3%	31%	-21%	19	-10%	-17%
O=C(NC(c1ccc(Cl)cc1)c1cc(Cl)c2cccnc2c1O)c1cccnc1 (stereo not given)	-17%	?	?	-101*	21%	-24%
O=C(COc1ccc(C(=O)c2ccccc2)cc1)NCc1ccc(F)cc1	?	-15%	-8%	-76*	5%	?
Cc1ccc(NC(=O)C2CCCN(S(=O)(=O)c3cccc4cccnc34)C2)cc1 (stereo not given)	-20%	?	-24%	74	.	-20%
Cc1cc(C)cc(C(=O)Nc2ccc(NC(=O)c3cccs3)cc2)c1	10µM*	-31%	?	.	-6%	?
COc1cc2nc(SCC(=O)Nc3ccccc3C)n3nc(CCn4c(C)nc5ccccc54)nc3c2cc1OC	0%	-14%	.	2	.	1%
COc1ccc(Cl)cc1NC(=O)c1cccc([N+](=O)[O-])c1O	i	0%	?	?	.	-19%
O=C(Nc1ccc(F)cc1F)N1CCCC(c2nc(-c3ccc(F)cc3)no2)C1 (stereo not given)	.	-24%	?	?	3%	.
N#C/C(=C\c1ccc(OCc2ccc(F)cc2)cc1)C(=O)Nc1cccc(C(=O)O)c1	.	45%	34%	-75*	4%	.
CC(=O)CCc1c(C)nc2ccc(C)cc2c1Cl	?	23%	-12%	-80*	3%	?
Cc1cccc(Cn2c(SCCN3CCCCC3)nc3c2c(=O)[nH]c(=O)n3C)c1	-14%	-20%	10%	-29	14%	?
COc1cccc(-c2ccc3ncnc(N4CCN(C)CC4)c3c2)c1	.	?	.	.	-2%	.
CC(C)c1ccc(NC(=O)Nc2nc(C(N)COCc3ccccc3)cs2)cc1 (stereo not given)	?	0%	.	-95*	.	11µM*
COC(=O)[C@]12C[C@H](CC(=O)NCc3cccs3)C(=O)N(Cc3ccccc3)C1=C[C@H](C(C)C)O[C@@H]2C1CC1	.	.	.	-71*	.	.
